Tests used:
Assay in all cases: DAPPL (digital affinity profiling via proximity ligation, sequencing); 10 mM Tris-HCl pH 7.5, 50 mM NaCl, 1 mM DTT, 4% glycerol, room temperature, 30 min; GST-TFs on glutathione beads, 16-mer random dsDNA library, 0.1% formaldehyde crosslink after washing; high values mean tight binding
FLI1 = target: T1, FLI1 (Homo sapiens, UniProt Q01543 1-452); conditions: protein: recombinant; tags: N-terminal GST; dsDNA, one strand shown
T1 sequence: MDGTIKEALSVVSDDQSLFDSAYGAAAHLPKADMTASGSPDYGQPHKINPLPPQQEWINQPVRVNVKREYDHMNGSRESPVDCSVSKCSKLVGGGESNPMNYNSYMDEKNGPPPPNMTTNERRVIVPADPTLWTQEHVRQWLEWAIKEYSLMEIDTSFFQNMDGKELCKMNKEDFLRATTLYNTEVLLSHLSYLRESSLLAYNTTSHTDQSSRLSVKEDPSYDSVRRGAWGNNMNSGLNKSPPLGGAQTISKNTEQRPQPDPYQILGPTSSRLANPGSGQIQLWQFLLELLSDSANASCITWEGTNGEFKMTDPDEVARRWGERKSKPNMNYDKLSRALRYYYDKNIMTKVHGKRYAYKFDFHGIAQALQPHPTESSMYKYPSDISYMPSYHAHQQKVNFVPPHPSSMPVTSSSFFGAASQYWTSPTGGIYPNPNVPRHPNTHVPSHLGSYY
Method in brief: (§1)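 Sequencing on an Illumina NextSeq500 followed washing, crosslinking with 0.1% formaldehyde, proximity ligation (BsaI/T4 ligase, 1 h, 37 °C) and PCR amplification of pools that had been incubated for 30 min at room temperature with 200 nmole of a random double-stranded 16-mer DNA library in Tris/NaCl/DTT/glycerol buffer. Each pool held DNA-barcoded human transcription factors, expressed in yeast as GST fusions and captured on glutathione beads, plus a tag-only sample. Binding signal is a hexamer's read frequency for a factor divided by its frequency in the tag-only sample.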

ELK1 = target: T2, ELK1 (Homo sapiens, UniProt P19419 1-428); conditions: protein: recombinant; tags: N-terminal GST; dsDNA, one strand shown
T2 sequence: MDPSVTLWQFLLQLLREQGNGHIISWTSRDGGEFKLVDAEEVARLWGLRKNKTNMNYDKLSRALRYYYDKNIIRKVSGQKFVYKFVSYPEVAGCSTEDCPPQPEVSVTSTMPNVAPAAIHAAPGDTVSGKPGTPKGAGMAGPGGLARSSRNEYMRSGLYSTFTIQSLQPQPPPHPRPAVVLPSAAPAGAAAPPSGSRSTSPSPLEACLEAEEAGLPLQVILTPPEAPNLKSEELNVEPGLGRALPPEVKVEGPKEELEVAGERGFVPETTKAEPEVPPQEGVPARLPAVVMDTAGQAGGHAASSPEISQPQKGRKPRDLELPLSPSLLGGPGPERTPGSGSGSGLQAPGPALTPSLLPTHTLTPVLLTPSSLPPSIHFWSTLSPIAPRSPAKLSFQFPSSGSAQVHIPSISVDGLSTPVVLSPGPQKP
Method in brief: as §1

GABPA = target: T3, GABPA (Homo sapiens, UniProt Q06546 1-454); conditions: protein: recombinant; tags: N-terminal GST; dsDNA, one strand shown
T3 sequence: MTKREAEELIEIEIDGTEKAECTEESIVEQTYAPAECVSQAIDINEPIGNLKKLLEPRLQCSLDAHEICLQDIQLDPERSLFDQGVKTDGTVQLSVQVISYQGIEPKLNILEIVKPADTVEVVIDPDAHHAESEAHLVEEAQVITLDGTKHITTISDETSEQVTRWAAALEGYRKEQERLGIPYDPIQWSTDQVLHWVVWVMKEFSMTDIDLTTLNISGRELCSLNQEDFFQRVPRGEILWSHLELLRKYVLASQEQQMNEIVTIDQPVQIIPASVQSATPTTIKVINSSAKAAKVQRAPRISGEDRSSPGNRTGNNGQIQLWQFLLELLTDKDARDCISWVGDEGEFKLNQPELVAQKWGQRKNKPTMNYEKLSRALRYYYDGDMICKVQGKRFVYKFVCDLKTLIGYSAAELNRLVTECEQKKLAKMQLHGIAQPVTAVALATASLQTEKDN
Method in brief: as §1

ERG = target: T4, ERG (Homo sapiens, UniProt P11308 1-479); conditions: protein: recombinant; tags: N-terminal GST; dsDNA, one strand shown
T4 sequence: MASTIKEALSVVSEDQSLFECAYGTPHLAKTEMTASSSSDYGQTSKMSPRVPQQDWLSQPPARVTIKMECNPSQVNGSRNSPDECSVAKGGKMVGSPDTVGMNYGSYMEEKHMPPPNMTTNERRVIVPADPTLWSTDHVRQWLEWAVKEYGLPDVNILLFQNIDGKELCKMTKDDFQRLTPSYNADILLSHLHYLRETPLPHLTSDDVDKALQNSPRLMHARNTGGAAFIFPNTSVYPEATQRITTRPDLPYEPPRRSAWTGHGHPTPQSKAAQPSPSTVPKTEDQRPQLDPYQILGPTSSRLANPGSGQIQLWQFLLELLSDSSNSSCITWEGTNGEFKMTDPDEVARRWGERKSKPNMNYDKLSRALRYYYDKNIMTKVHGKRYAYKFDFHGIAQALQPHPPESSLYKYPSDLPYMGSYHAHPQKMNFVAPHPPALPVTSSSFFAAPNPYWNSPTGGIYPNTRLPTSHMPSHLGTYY
Method in brief: as §1

ELF1 = ELF1 (Homo sapiens, UniProt P32519 1-619); conditions: protein: recombinant; tags: N-terminal GST; dsDNA, one strand shown
ELF1, sequence (P32519 whole entry): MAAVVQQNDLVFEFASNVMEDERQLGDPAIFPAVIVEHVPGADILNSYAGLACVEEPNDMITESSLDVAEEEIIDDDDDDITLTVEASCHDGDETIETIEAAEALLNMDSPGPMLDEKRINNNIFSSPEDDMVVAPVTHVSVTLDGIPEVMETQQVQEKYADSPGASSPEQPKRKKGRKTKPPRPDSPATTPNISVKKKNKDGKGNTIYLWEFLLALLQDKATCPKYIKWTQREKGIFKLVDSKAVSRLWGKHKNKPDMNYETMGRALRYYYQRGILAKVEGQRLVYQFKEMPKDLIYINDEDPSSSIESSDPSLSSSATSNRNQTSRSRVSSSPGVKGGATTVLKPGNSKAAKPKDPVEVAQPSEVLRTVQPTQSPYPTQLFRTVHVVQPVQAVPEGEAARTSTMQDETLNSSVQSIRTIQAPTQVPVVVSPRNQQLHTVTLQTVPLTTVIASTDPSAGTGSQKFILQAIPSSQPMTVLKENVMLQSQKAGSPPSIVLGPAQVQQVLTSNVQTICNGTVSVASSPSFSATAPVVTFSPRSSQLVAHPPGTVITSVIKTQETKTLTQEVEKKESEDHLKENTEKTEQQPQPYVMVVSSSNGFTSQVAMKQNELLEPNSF
Method in brief: as §1

EHF = target: T5, EHF (Homo sapiens, UniProt Q9NZC4 1-300); conditions: protein: recombinant; tags: N-terminal GST; dsDNA, one strand shown
T5 sequence: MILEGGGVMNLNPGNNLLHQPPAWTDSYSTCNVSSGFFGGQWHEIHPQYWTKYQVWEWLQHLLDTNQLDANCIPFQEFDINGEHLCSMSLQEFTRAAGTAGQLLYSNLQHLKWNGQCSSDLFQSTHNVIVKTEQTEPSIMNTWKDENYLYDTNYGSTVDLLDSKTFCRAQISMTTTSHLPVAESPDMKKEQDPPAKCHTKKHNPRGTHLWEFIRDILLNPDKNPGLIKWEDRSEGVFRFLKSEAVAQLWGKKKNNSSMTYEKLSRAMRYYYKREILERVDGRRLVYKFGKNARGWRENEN
Method in brief: as §1

SPI1 = SPI1 (Homo sapiens, UniProt P17947 1-270); conditions: protein: recombinant; tags: N-terminal GST; dsDNA, one strand shown
Method in brief: as §1

SPIB = SPIB (Homo sapiens, UniProt Q01892 1-262); conditions: protein: recombinant; tags: N-terminal GST; dsDNA, one strand shown
SPIB, sequence (Q01892 whole entry): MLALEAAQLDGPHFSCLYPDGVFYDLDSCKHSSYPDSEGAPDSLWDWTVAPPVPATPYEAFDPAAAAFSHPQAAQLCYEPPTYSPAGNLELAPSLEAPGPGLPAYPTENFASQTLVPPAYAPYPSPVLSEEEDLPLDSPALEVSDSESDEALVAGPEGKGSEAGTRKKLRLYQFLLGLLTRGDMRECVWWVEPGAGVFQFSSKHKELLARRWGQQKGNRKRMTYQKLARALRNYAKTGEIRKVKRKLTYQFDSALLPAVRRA
Method in brief: as §1

ELK3 = target: T6, ELK3 (Homo sapiens, UniProt P41970 1-407); conditions: protein: recombinant; tags: N-terminal GST; dsDNA, one strand shown
T6 sequence: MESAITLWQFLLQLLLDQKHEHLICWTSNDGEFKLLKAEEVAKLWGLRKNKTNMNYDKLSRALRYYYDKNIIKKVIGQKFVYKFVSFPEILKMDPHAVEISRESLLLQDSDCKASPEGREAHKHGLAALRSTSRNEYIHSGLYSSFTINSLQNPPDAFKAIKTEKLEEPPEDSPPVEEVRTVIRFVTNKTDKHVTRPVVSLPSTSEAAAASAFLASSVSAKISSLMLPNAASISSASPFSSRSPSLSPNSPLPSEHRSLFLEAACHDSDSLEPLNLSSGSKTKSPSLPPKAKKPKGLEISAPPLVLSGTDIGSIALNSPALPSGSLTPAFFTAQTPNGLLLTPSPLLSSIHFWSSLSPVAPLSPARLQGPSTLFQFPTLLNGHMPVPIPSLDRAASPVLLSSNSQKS
Method in brief: as §1

FEV = target: T7, FEV (Homo sapiens, UniProt Q99581 1-238); conditions: protein: recombinant; tags: N-terminal GST; dsDNA, one strand shown
T7 sequence: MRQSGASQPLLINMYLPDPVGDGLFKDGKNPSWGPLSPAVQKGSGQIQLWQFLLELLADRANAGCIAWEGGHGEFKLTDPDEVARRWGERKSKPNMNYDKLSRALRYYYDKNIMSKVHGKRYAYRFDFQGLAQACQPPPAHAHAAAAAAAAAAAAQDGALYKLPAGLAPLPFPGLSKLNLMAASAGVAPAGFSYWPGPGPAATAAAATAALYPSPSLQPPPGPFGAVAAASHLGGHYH
Method in brief: as §1

ETV5 = ETV5 (Homo sapiens, UniProt P41161 1-510); conditions: protein: recombinant; tags: N-terminal GST; dsDNA, one strand shown
ETV5, sequence (P41161 whole entry): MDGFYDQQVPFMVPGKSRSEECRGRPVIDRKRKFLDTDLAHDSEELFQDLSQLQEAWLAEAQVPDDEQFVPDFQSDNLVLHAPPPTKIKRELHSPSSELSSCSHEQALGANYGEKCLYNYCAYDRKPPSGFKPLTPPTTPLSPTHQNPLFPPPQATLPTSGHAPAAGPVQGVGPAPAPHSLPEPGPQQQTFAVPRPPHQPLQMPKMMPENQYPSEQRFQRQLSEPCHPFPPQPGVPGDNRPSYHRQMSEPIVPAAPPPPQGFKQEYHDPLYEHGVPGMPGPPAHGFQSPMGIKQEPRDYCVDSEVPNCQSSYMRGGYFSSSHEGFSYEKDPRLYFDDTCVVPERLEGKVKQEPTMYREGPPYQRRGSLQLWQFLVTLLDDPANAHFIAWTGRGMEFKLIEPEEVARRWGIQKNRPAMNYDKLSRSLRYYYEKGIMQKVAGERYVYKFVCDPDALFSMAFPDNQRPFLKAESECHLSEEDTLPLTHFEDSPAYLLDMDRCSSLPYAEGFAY
Method in brief: as §1

HSF1 = HSF1 (Homo sapiens, UniProt Q00613 1-529); conditions: protein: recombinant; tags: N-terminal GST; chain copies: 3; dsDNA, one strand shown
HSF1, sequence (Q00613 whole entry): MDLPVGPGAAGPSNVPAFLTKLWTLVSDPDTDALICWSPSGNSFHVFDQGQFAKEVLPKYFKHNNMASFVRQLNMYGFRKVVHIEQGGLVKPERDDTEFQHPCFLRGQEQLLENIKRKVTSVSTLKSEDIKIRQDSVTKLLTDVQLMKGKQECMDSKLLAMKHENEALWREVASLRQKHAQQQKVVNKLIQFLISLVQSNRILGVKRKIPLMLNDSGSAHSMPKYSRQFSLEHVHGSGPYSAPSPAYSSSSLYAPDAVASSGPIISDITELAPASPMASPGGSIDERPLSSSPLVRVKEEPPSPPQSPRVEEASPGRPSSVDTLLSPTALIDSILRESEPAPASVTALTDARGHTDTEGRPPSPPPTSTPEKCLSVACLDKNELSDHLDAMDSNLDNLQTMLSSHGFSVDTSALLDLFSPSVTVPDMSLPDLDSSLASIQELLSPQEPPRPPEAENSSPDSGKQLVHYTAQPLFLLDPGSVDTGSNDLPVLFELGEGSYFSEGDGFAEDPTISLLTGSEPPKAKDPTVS
Method in brief: as §1

SPIC = target: T8, SPIC (Homo sapiens, UniProt Q8N5J4 1-248); conditions: protein: recombinant; tags: N-terminal GST; dsDNA, one strand shown
T8 sequence: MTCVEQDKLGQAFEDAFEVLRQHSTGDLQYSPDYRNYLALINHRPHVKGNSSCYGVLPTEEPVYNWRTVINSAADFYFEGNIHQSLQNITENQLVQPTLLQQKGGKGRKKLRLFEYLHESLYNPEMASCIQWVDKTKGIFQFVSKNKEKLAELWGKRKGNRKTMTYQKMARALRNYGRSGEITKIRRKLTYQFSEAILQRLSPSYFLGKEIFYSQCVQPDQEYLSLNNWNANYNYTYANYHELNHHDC
Method in brief: as §1

ELF4 = ELF4 (Homo sapiens, UniProt Q99607 1-663); conditions: protein: recombinant; tags: N-terminal GST; dsDNA, one strand shown
ELF4, sequence (Q99607 whole entry): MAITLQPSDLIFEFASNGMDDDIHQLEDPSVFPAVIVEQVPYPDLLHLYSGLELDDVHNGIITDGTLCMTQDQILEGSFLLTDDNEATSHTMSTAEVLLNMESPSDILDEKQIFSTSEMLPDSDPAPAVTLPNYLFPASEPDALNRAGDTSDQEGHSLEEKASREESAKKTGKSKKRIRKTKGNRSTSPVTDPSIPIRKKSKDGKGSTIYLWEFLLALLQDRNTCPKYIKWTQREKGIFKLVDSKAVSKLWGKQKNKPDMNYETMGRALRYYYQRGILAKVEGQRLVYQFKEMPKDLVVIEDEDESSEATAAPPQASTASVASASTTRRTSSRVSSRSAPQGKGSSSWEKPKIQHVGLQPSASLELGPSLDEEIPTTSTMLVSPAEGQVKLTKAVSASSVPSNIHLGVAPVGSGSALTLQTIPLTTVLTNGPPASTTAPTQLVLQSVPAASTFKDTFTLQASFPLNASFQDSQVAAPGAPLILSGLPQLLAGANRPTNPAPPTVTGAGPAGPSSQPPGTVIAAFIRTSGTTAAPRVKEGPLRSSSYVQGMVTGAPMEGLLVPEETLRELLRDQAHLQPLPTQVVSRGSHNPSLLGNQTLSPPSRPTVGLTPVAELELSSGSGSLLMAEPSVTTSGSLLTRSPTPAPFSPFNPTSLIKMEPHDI
Method in brief: as §1

ELK4 = target: T9, ELK4 (Homo sapiens, UniProt P28324-2 1-405); conditions: protein: recombinant; tags: N-terminal GST; dsDNA, one strand shown
T9 sequence: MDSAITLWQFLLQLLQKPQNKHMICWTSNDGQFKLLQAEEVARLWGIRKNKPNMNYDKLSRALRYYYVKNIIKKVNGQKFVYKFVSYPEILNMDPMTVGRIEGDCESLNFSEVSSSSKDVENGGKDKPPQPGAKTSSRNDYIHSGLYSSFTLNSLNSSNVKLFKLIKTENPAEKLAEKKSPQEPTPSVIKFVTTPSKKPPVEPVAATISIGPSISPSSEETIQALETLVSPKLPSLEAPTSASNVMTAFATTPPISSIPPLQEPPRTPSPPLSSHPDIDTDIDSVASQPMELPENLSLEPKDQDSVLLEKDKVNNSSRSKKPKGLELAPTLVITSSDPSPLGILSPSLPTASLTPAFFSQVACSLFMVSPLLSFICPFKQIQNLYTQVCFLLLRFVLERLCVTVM
Method in brief: as §1

ETV2 = target: T10, ETV2 (Homo sapiens, UniProt O00321 1-342); conditions: protein: recombinant; tags: N-terminal GST; dsDNA, one strand shown
T10 sequence: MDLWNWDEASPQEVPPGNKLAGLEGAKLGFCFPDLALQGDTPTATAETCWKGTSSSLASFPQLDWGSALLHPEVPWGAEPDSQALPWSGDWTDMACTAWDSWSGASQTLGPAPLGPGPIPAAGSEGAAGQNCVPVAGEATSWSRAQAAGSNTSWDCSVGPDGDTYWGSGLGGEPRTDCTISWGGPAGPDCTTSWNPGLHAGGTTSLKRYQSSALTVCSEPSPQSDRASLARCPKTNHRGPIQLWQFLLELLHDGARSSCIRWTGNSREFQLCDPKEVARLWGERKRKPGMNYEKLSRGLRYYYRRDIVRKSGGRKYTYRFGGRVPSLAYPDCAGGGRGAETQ
Method in brief: as §1

ELF3 = target: T11, ELF3 (Homo sapiens, UniProt P78545 1-371); conditions: protein: recombinant; tags: N-terminal GST; dsDNA, one strand shown
T11 sequence: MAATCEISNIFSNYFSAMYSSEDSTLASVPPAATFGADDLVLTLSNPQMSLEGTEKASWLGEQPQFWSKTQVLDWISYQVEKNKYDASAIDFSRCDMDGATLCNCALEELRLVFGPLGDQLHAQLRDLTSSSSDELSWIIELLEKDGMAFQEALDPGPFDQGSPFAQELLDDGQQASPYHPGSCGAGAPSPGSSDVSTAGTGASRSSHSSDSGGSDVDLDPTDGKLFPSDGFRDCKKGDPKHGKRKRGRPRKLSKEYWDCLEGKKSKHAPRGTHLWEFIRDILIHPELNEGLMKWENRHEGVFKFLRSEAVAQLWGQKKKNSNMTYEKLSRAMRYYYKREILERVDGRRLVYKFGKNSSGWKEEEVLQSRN
Method in brief: as §1

CRX = CRX (Homo sapiens, UniProt O43186 1-299); conditions: protein: recombinant; tags: N-terminal GST; dsDNA, one strand shown
CRX, sequence (O43186 whole entry): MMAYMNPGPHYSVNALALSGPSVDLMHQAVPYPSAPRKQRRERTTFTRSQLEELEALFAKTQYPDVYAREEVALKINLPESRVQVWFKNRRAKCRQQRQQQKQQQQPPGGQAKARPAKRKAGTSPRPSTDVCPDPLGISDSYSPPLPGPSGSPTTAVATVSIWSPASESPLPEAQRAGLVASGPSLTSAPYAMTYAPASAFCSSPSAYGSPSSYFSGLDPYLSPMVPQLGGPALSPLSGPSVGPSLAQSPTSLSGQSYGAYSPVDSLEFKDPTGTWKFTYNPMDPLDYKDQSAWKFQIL
Method in brief: as §1

ETV1 = ETV1 (Homo sapiens, UniProt P50549 1-477); conditions: protein: recombinant; tags: N-terminal GST; dsDNA, one strand shown
ETV1, sequence (P50549 whole entry): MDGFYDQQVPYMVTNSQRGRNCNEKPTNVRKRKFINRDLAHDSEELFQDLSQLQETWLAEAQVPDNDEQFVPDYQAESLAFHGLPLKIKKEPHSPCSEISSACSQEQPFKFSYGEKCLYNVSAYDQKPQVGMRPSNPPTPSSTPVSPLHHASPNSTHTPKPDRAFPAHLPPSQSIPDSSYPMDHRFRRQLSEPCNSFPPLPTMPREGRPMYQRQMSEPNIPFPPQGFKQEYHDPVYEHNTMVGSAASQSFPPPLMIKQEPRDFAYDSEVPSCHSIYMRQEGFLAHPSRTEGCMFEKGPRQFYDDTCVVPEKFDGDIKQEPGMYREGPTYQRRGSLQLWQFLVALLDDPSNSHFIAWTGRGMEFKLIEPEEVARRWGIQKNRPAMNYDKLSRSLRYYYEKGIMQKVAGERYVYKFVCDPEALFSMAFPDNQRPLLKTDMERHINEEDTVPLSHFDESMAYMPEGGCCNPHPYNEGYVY
Method in brief: as §1

Sequence: CACAAG
- binding signal (FLI1): 1.2 fold enrichment (6-mer frequency, TF over GST control)
- binding signal (ELK1): 1.17 fold enrichment (6-mer frequency, TF over GST control)
- binding signal (GABPA): 1.15 fold enrichment (6-mer frequency, TF over GST control)
- binding signal (ERG): 1.09 fold enrichment (6-mer frequency, TF over GST control)
- binding signal (ELF1): 1.18 fold enrichment (6-mer frequency, TF over GST control)
- binding signal (EHF): 1.14 fold enrichment (6-mer frequency, TF over GST control)
- binding signal (SPI1): 1.12 fold enrichment (6-mer frequency, TF over GST control)
- binding signal (SPIB): 1.13 fold enrichment (6-mer frequency, TF over GST control)
- binding signal (ELK3): 1.16 fold enrichment (6-mer frequency, TF over GST control)
- binding signal (FEV): 1.08 fold enrichment (6-mer frequency, TF over GST control)
- binding signal (ETV5): 1.13 fold enrichment (6-mer frequency, TF over GST control)
- binding signal (HSF1): 1.06 fold enrichment (6-mer frequency, TF over GST control)
- binding signal (SPIC): 1.09 fold enrichment (6-mer frequency, TF over GST control)
- binding signal (ELF4): 1.2 fold enrichment (6-mer frequency, TF over GST control)
- binding signal (ELK4): 1.07 fold enrichment (6-mer frequency, TF over GST control)
- binding signal (ETV2): 1.11 fold enrichment (6-mer frequency, TF over GST control)
- binding signal (ELF3): 1.17 fold enrichment (6-mer frequency, TF over GST control)
- binding signal (CRX): 1.01 fold enrichment (6-mer frequency, TF over GST control)
- binding signal (ETV1): 1.18 fold enrichment (6-mer frequency, TF over GST control)

From PMC7862700, “An all-to-all approach to the identification of sequence-specific readers for epigenetic DNA modifications on cytosine”
